Source: the supplement of paper PMC11006884
The full data set covers some 6,500 targets. This sample favours those with a hit. About 2% of all pairs of compound and target were hits. Values without a mark were called inactive.

Compound: COC(=O)C#Cc1ccccc1 [methyl 3-phenylpropiolate]
Assay: log2 ratio of iodoacetamide-alkyne labeling of the cysteine site, DMSO over compound (competition); higher = stronger covalent engagement of the cysteine by the compound, active = 1 or more
Settings: 500 µM; treatment time 1 h; system: HEK293T cell lysate
Outline: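 The log2 competition ratio per cysteine is defined as mean reporter intensity in control channels over mean reporter intensity in compound channels. Lysate from HEK293T cells (2 mg/mL) received electrophile (500 µM) or vehicle for 1 h at ambient temperature, followed by iodoacetamide alkyne for 1 h. Samples were clicked to sCIP-TMT reagents, pooled, trypsin-digested overnight at 37 °C, streptavidin-enriched, acid-eluted and run on Orbitrap Eclipse LC-MS/MS with FAIMS, with quantification in FragPipe. Three replicates with duplicate channels were used, and any cysteine quantified in only one replicate was excluded.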

Sequence of UniProt O14727 (O14727 whole entry, looked up): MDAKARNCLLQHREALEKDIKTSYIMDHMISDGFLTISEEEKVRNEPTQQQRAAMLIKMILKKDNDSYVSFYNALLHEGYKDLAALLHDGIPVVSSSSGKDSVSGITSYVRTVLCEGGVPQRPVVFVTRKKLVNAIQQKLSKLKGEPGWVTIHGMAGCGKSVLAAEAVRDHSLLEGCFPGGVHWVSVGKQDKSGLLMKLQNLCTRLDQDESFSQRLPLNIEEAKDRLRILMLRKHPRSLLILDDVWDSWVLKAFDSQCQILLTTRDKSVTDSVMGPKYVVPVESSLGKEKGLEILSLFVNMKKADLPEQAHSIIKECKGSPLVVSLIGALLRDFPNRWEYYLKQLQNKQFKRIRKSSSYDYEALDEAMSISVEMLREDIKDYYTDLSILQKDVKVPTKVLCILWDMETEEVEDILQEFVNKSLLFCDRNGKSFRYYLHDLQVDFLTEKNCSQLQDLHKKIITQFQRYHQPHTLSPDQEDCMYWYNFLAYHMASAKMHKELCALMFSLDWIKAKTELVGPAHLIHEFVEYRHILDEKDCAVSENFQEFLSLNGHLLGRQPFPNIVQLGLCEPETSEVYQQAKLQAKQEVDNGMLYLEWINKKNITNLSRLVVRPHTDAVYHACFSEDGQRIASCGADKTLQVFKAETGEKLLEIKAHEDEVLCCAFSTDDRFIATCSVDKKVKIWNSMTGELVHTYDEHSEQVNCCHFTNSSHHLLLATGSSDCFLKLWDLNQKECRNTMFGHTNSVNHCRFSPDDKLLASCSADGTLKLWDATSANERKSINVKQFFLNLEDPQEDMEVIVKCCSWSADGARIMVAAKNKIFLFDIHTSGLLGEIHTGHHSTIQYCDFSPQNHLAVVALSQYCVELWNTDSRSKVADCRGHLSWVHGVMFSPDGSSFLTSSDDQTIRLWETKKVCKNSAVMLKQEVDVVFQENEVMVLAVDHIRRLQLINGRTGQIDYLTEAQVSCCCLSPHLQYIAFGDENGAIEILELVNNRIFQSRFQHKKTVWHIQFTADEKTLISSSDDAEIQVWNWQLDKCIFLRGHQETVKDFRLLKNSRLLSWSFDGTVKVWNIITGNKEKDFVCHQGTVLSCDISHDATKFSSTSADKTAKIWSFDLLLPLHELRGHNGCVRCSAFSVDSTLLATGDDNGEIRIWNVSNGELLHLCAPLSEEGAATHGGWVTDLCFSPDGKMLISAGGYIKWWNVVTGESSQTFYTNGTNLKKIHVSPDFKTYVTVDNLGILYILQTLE
Sequence of UniProt O75179 (O75179 whole entry, looked up): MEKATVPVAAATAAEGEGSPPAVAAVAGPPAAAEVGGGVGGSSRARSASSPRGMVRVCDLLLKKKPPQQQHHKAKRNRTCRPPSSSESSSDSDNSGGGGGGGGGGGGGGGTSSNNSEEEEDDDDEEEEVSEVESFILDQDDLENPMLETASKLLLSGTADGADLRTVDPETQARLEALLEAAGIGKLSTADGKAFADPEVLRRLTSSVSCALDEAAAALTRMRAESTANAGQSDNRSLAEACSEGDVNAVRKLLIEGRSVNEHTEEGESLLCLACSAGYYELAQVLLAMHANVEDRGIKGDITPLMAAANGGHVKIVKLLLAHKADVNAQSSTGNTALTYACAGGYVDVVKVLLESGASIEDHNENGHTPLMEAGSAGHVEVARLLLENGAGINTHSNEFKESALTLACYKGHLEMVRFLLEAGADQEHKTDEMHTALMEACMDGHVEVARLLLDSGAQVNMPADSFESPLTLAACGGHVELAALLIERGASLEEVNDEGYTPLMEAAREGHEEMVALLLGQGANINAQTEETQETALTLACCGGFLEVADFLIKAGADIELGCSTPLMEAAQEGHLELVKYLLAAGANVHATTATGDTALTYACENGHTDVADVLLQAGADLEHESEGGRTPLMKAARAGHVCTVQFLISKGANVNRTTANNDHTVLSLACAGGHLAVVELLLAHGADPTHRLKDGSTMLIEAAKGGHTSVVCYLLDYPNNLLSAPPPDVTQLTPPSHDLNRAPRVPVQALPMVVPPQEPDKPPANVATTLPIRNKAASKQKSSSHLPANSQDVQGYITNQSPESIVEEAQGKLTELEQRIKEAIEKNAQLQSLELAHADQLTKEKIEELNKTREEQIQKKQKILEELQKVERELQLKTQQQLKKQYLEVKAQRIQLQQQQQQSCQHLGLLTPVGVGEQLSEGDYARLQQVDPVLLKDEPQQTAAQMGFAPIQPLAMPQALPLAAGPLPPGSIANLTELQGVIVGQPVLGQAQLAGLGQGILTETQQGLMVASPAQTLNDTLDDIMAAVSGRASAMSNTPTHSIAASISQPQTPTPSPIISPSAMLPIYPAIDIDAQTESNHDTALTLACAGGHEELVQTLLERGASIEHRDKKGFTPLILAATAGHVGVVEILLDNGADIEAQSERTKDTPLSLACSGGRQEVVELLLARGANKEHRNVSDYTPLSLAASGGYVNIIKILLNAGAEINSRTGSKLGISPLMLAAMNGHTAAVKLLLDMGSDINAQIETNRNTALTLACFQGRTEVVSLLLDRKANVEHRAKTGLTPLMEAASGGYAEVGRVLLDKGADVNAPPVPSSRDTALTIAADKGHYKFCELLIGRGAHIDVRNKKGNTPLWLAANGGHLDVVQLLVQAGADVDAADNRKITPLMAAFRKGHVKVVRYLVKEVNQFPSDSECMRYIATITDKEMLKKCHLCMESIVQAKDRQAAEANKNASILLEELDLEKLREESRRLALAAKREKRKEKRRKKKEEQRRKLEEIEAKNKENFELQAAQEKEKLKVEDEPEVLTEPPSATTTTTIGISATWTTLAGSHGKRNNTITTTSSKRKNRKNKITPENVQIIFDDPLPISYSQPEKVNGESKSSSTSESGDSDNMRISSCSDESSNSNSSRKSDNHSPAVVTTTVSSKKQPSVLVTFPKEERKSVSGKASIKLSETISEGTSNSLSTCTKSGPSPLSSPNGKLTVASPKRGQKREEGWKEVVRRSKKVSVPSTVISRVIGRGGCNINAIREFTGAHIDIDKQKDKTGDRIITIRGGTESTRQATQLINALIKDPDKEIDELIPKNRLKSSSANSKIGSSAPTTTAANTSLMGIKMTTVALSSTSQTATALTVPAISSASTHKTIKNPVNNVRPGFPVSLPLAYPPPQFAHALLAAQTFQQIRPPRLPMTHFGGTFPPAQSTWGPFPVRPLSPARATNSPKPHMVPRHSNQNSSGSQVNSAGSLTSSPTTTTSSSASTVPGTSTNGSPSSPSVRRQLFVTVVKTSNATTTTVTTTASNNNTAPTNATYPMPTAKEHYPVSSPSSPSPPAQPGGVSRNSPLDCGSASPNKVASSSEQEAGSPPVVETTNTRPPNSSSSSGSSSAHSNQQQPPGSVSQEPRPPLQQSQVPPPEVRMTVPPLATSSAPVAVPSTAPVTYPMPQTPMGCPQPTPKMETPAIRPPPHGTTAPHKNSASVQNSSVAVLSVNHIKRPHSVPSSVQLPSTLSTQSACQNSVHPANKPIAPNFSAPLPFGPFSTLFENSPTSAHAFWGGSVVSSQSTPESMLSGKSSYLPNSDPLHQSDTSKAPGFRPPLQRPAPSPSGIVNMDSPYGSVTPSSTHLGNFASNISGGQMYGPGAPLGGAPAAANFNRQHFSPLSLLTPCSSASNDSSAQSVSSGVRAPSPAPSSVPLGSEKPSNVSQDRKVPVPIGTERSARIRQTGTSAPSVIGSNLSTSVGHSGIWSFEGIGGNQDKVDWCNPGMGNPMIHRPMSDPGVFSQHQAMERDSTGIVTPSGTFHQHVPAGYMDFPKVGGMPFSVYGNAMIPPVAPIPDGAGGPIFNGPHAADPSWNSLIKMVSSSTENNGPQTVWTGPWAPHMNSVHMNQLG
Sequence of UniProt O14980 (O14980 whole entry, looked up): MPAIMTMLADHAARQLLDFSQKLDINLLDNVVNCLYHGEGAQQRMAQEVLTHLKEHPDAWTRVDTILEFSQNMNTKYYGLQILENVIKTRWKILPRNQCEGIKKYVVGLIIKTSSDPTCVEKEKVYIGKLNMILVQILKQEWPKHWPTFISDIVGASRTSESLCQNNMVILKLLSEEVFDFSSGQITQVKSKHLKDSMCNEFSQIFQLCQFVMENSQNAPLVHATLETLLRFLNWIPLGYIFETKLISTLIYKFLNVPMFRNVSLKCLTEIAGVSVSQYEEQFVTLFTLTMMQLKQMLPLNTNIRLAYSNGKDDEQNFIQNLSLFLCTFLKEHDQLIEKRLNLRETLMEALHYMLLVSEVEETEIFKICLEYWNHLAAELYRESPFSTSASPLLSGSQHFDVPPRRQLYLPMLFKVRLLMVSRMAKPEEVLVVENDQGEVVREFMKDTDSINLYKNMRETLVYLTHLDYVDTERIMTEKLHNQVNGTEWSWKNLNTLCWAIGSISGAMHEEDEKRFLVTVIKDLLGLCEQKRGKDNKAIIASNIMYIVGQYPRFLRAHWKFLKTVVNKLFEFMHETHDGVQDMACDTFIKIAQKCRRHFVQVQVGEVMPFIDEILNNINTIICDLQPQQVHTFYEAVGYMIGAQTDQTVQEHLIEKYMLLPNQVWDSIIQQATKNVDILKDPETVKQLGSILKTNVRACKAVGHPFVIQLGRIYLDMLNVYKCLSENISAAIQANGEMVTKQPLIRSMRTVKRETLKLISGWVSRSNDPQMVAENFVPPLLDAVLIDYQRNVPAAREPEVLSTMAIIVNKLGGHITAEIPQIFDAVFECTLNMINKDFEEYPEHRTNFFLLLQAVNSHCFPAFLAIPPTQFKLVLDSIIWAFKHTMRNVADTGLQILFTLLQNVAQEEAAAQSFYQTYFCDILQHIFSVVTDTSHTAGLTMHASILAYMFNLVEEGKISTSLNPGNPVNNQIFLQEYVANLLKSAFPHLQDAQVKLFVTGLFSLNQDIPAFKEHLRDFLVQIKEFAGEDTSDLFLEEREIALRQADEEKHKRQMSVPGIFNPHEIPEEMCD
Sequence of UniProt O75607 (O75607 whole entry, looked up): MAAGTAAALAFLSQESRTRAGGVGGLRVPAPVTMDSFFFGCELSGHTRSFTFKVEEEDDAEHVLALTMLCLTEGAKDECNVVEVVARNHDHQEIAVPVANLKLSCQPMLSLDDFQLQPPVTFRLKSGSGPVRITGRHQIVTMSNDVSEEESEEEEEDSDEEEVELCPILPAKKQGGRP

Row | Target | log2 ratio of iodoacetamide-alkyne labeling
1 | ANKRD17 C210 (UniProt O75179) | 0.398
2 | APAF1 C115 (UniProt O14727) | 0.288
3 | NPM3 C105 (UniProt O75607) | 0.636
4 | TMEM189 C22 (UniProt A5PLL7) | 1.52 (active)
5 | DDX3X C128 (UniProt O00571) | 0.406
6 | UniProt O00148_C62 | 0.591
7 | TRIM24 C81 (UniProt O15164) | 0.0661
8 | UniProt O95071_C2267 | 0.736
9 | UniProt O75153_C1196 | 0.492
10 | PPFIA2 C143 (UniProt O75334) | -0.214
11 | CPD C582 (UniProt O75976) | 0.145
12 | SART1 C645 (UniProt O43290) | 0.0232
13 | EIF3D C196 (UniProt O15371) | 0.719
14 | WASL C431 (UniProt O00401) | 1.06 (active)
15 | ARHGEF11 C1500 (UniProt O15085) | 0.0286
16 | XPO1 C164 (UniProt O14980) | -0.00596
17 | SF3B1 C1035 (UniProt O75533) | 0.375
18 | UniProt O60232_C56 | 0.126
19 | RNMT C73 (UniProt O43148) | 0.607
20 | UTP20 C2058 (UniProt O75691) | 0.539
21 | HTATSF1 C471 (UniProt O43719) | 1.14 (active)
22 | PSIP1 C204 (UniProt O75475) | 0.31
